# RORgamma inh – blocks mouse ROR gamma transcriptional activity; P51450; Drosophila S2 Gal4-RORgamma UAS-luciferase reporter, 20 h; Potency, µM (titrated, usually from 53.6 µM), without a hit: top-dose activity change, negative = inhibition, usual class: inhibitors; 310,000 tested, 5.4% active; AID 2551; note: % is set by controls: 0 for no effect and ±100 for the full control effect; nearly all actives have a fitted effect of over 60% in size
# Target sequence (P51450 whole entry, looked up, the tested form may be a part): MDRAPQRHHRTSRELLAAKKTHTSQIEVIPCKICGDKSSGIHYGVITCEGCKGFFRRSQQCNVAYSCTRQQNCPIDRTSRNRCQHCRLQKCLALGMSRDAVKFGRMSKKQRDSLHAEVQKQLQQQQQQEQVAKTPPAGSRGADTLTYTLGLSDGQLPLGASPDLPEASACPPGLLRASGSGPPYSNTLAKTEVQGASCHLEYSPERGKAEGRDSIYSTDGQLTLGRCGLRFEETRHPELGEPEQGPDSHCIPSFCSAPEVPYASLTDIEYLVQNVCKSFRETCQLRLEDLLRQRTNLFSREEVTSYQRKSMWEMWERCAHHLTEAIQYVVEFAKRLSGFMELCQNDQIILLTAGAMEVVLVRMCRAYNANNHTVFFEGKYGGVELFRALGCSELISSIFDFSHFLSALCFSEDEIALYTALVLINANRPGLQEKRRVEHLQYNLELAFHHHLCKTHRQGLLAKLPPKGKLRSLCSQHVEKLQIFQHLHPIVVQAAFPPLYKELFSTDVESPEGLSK
#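 A Gal4/UAS one-hybrid system in insect cells: metallothionein-promoter Gal4–ROR gamma fusion plus Photinus luciferase reporter. Copper sulfate 700 uM final, 20 hr ambient incubation, luminescent detection after 10 min with reagent.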
# PINK1 expr mod – PINK1 expression modulation | PINK1 immunofluorescence, high-content cytometry, 24 h | Potency, µM (doses to about 76.6 µM), inactives show at the highest dose activation (PINK1 increase), actives largely listed as activators | 410,000 tested, 0.2% active; active = well fitted activation curve with a large enough effect; inconclusive = small, poorly fitted or top-dose-only effect; cell line not stated here; note: % of control where 0% means no effect; nearly all actives have a fitted effect of over 65% in size
#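 Stable cell line treated 24 h with compounds at 5 concentrations (CCCP controls), then fixed and immunostained for PINK1 plus nuclear and cell stains; PINK1 immunofluorescence quantified by laser-scanning microplate cytometry.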
# Sfp inh – inhibitors of Bacillus subtilis Sfp phosphopantetheinyl transferase; Biochemical Sfp PPTase activity, qHTS; 310,000 tested, 3.5% active; AID 1490; Q9F4F7; Potency, µM, for the others: largest response in the series, negative = inhibition, actives largely listed as inhibitors;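 note: the enzyme is Sfp with the accession as filed and its product quenches rhodamine fluorescence; 0% = enzyme reaction without inhibitor and -100% = no enzyme wells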
#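 Fluorescence-quenching assay with 15 nM Sfp, 5 uM rhodamine-CoA and 12.5 uM BHQ-2-labelled ybbR peptide in pH 7.6 Hepes/MgCl2 buffer. Enzyme was pre-incubated with compound for 15 min at room temperature. Rate was taken from the 30-min fluorescence change (525/598 nm).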
# ClpP mod – qHTS Assay for Activators of ClpP; ATP-dependent Clp protease proteolytic subunit (Bacillus subtilis (strain 168)), P80244; purified B. subtilis ClpP, FRET peptide cleavage, 20 min; Potency, µM (series often up to 57.5 µM), inactives show top-dose activity change, negative = active; 340,000 tested, 1.9% active; AID 651965, 2013; active = well fitted falling curve with a large enough effect; inconclusive = small, poorly fitted or top-dose-only effect; inactive = no such curve, though single readings can be large or run the other way; note: the source files actives as falling curves though it sought activators and does not explain the sign; nearly all actives have a fitted effect of over 65% in size
# Target sequence (P80244 whole entry, looked up): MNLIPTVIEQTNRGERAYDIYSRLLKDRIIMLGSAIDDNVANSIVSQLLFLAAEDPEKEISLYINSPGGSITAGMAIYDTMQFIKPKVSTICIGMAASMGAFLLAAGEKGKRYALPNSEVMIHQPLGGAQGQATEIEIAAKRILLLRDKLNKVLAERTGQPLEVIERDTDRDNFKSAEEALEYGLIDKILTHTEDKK
#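 Buffer: 100 mM Tris/HCl pH8, 100 mM KCl, 0.05% low protease BSA, 2.5% glycerol, 0.01% Tween-20. ClpP 10 microg/mL final; 20 min RT; delta FRET normalized to ADEP and DMSO controls.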
# Gal4-VP16 FLuc – inhibits Gal4-VP16 luciferase reporter, ROR gamma counter-screen. Drosophila S2 Gal4-VP16 UAS-luciferase, luminescence, 20 h. Potency, µM (series often up to 53.6 µM), without a hit: at the highest dose activity, negative = inhibition, most hits filed as inhibitors. 310,000 tested, 3.5% active. AID 2546;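 note: Gal4-VP16 expression switched on by copper sulfate through the metallothionein promoter; % is set by controls: 0 for no effect and ±100 for the full control effect; nearly all actives have a fitted effect of over 50% in size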
# Epigenetic derep – derepresses silenced GFP reporter in murine cells. murine LDR cells, GFP reporter derepression, 30 h. Potency, µM (titrated, usually from 53.9 µM), for inactives: top-dose GFP activation, hits mostly activators. 280,000 tested, 0.2% active. AID 1865; note: % of control where 0% means no effect; nearly all actives have a fitted effect of over 60% in size
#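 GFP-positive cell count by laser-scanning cytometry (objects 20–120 um) after 30 h, 37 C compound exposure of murine LDR cells; reporter is CMV-GFP integrated at a silenced locus, inducible by HDAC or DNMT inhibitors.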
# ClpP inh valid – Bacillus subtilis ClpP inhibition, validated hit; shares compounds with ClpP mod; purified B. subtilis ClpP, FRET-FV substrate cleavage, 20 min; Potency, µM (doses to about 57.5 µM), for the others: top-dose activity change, negative = inhibition, most hits filed as inhibitors; 470 tested, 40% active; AID 743245; note: % is set by controls: 0 for no effect and ±100 for the full control effect; nearly all actives have a fitted effect of over 70% in size
# * = called active by the depositor; ? = inconclusive; . = no result shown; [ ] = another dose, or the depositor's remark. This is a sample that favours compounds with a hit; in the whole collection about 8.1% have one here. Unless noted, calls come from the whole dose curve; as a rule, active = well fitted curve in the direction sought with a large enough effect; inconclusive = small, poorly fitted or top-dose-only effect, or another doubt; inactive = no such curve, though single readings can be large; an effect the other way counts as inactive or inconclusive. Potency is the fitted concentration of half-maximal effect.
SMILES,RORgamma inh,PINK1 expr mod,Sfp inh,ClpP mod,Gal4-VP16 FLuc,Epigenetic derep,ClpP inh valid
O=C(Nc1ccc2ccccc2n1)c1ccc(Cl)cc1,-43.0%,6.8%,10.8%,-1.6%,-4.8%,.,.
c1cncc(C2Nc3ccccc3-c3nc4ccccc4n32)c1 (stereo not drawn),-0.4%,-5.7%[38.3 µM],14.3%,3.16µM*,-0.8%,0.0%,27.3µM*
Cc1ccccc1NC(=O)c1cc2sccc2n1Cc1ccc(F)cc1,.,4.6%,.,149.9%,.,-3.3%,?
CCOc1ccccc1N1CC(C(=O)Nc2ccc3c(c2)OCCO3)CC1=O (stereo not drawn),29.7%,0.6%,16.1%,7.94µM*,5.5%,0.8%,-0.1%
O=C(Nc1cccc(-c2nc3ccccc3o2)c1)c1ccc(-c2ccc(Br)cc2)o1,.,4.2%,.,3.98µM*,.,9.5%,11.2%
Cn1ncc(Cl)c(Oc2ccccc2)c1=O,7.1%,-3.4%[38.3 µM],5.3%,-2.0%,-6.3%,-1.1%,.
Cc1nn2c3ccccc3n(C)c2nc1=O,-8.8%,-0.7%,-2.3%,?,-6.3%,-1.0%,.
COc1ccccc1OCC(=O)N/N=C1\CCCCc2ccccc21,22.2%,-1.5%,-0.6%,.,10.0%,0.8%,.
O=C(NCc1ccccc1)C(c1ccc(-c2ccccc2)cc1)n1c(=O)c(-c2cc3ccccc3[nH]2)nc2ccccc21 (stereo not drawn),.,.,.,35.8%,.,.,9.9%
CCC(Oc1ccccc1)C(=O)Nc1ccc2oc(-c3ccc(OC)cc3)nc2c1 (stereo not drawn),.,4.5%,.,4.0%,.,0.0%,.
O=C(NC1CCCCC1)C(c1cccc2ccccc12)n1c(=O)c(-c2cc3ccccc3[nH]2)nc2ccccc21 (stereo not drawn),.,.,.,41.0%,.,.,5.8%
O=c1oc2cc(OCc3ccc(F)cc3F)ccc2cc1-c1ccccn1,12.7%,6.0%,12.3%,3.16µM*,1.0%,1.3%,9.68µM*
COc1cc(NC(=O)CCS(=O)(=O)c2nc(-c3cccs3)cc(C(F)(F)F)n2)cc(OC)c1OC,.,2.5%,.,44.3%,.,10.8%,22.9%
Clc1ccc(N2N=C(c3cccs3)CC2c2ccco2)cc1 (stereo not drawn),31.2%,6.8%,?,3.55µM*,4.5%,-1.2%,27.3µM*
O=C(Nc1ccc2nn(-c3ccccc3)nc2c1)c1ccc(-c2cccc(Cl)c2)o1,.,9.1%,.,58.7%,.,1.6%,-17.0%
Cc1ccccc1C(=O)Nc1nnc(S(=O)(=O)N(C)Cc2ccc(Cl)cc2)s1,.,-0.6%,.,-8.3%,.,6.7%,.
CCOC(=O)c1cc2occc2n1CC(=O)N1CCCc2ccccc21,-10.9%[10 µM],-2.8%,79.4µM*,96.1%,-2.0%,5.5%,0.0%
CCc1ccc(CNC(=O)c2cnc3sc(N4CCOCC4)nn3c2=O)cc1,.,3.7%,.,3.16µM*,.,0.0%,-0.6%
O=C(NNC1=C(C(=O)C(F)(F)F)CCC1)c1cccc(Cl)c1,?,?,22.1%,0.1%,?,-1.0%,.
Cc1ccc(NC(=O)Cn2cc(C(=O)C3CCCCC3)c3ccccc32)cc1,.,2.2%,.,-1.8%,.,2.9%,.
COc1ccccc1N(CC(=O)Nc1ccc2c(c1)OCCO2)S(=O)(=O)c1ccc(C)cc1,9.9%,1.0%,15.5%,5.01µM*,9.7%,.,0.0%
CCOC(=O)OCC1OC(c2ccc(C(C)=O)cc2)C=CC1Oc1ccc(-c2ccccc2)cc1 (stereo not drawn),20.9%[10 µM],.,25.2%,.,6.4%[10 µM],0.8%[10.1 µM],.
CCOc1ccc(NC(=O)c2cc3cc4ccc(OC)cc4nc3o2)cc1,-0.8%,-1.6%,2.2%,53.1%,2.1%,-0.3%,27.3µM*
Cc1ccc(CCNC(=O)CCCn2nc(C)c3c(C)n(-c4ccccc4)nc3c2=O)cc1,.,1.7%,.,-1.0%,.,2.5%,.
Cc1cccc(C(=O)N2CCN(c3ncnc4c3cnn4-c3ccccc3)CC2)c1,?,0.9%,6.0%,116.3%,-15.9%,-1.1%,-5.1%
SMILES,RORgamma inh,PINK1 expr mod,Sfp inh,ClpP mod,Gal4-VP16 FLuc,Epigenetic derep,ClpP inh valid
Cc1ccc2oc(-c3cccc(NC(=O)c4cc(-n5cnnc5)ccc4Cl)c3)nc2c1,?,?,17.9%,133.7%,?,1.2%,-23.2%
COc1ccccc1OCCNC(=O)c1ccc2c(c1)OCCO2,.,3.6%,.,7.94µM*,.,.,-1.4%
Cc1cc(C(=O)N/N=C/c2cccc([N+](=O)[O-])c2)c2ccccc2n1,-37.7%,?,9.9%,-2.5%,2.5%,0.1%,.
CC[C@H](C)[C@H](NC(=O)[C@H](CC(C)C)NC(=O)[C@H](CC(N)=O)NC(=O)[C@@H](NC(=O)[C@@H](N)Cc1ccc(O)cc1)[C@@H](C)CC)C(=O)N[C@@H](Cc1ccc(O)cc1)C(=O)N[C@@H](CCCN=C(N)N)C(=O)N[C@@H](CC(C)C)C(=O)N[C@@H](CCCN=C(N)N)C(=O)N[C@@H](Cc1ccc(O)cc1)C(N)=O,-4.5%,.,?,.,1.3%,.,.
Cc1ccc(NC(=O)CN(CCc2ccccc2)S(=O)(=O)c2ccccc2)c(C)c1,.,10.6%,.,-1.2%,.,-1.6%,.
NC(=S)Nc1cc2ccccc2c2ccccc12,11.2µM*,-1.8%,-7.5%,34.4%,?,-2.2%,18.8%
CC/C=C\C/C=C\C/C=C\C/C=C\C/C=C\C/C=C\CCC(=O)NCCO,-25.2%,.,-24.2%,.,2.7%,-1.1%,.
CC1CCN(S(=O)(=O)c2ccc3c(c2)CCN3C(=O)Nc2cccc(Br)c2)CC1,.,-0.5%,.,58.9%,.,2.7%,?
COCCCNC(=S)Nc1ccccc1C,?,0.5%,0.4%,1.2%,-23.6%,-1.9%,.
CC1=CCc2c(cc3oc(C)cc(=O)c3c2O)OC1,17.3%,.,-9.2%,.,26.2%,0.8%,.
COc1ccc(OC)c(NC(=O)c2cc3c(Cl)nc4ccccc4c3s2)c1,-7.6%,8.4%,-8.6%,54.3%,0.1%,0.9%,-26.3%
O=C(NCCCN1CCN(c2ccccc2F)CC1)c1sc2ncccc2c1-n1cccc1,.,0.2%,.,-5.2%,.,-1.7%,.
CC(C)Cc1nc2cc(NS(=O)(=O)N(C)C)cc(C(=O)N3CCOc4ccccc4C3)c2n1C,.,-0.4%,.,.,.,.,.
Cc1cc(=O)oc2cc(OCc3cc4c(cc3Cl)OCO4)ccc12,16.2%,13.2%,15.4%,108.8%,1.0%,-1.0%,?
